Test results reported in PubChem BioAssay (NCI).
This is part of a sample that, as a whole, favours compounds with a hit. Of some 79,000 tested, about 15% had one in any assay. Values without a mark were called inactive. Activity calls are given as the source filed them. Rule as the data show it: active = growth inhibition above about 70%; inactive = the rest.

Assays:
[1] = NCI Yeast Anticancer Drug Screen. Data for the rad50 strain (AID 155);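 also: 0% = growth of vehicle-only cultures of the same strain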; details: S. cerevisiae rad50 strain growth inhibition, active compounds read high
Summary of the method: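 Yeast carrying a defined DNA repair defect were exposed to test compounds, and growth was compared with vehicle-treated controls to give percent inhibition.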

[2] = NCI Yeast Anticancer Drug Screen. Data for the mec2-1 strain (AID 157); details: S. cerevisiae mec2-1 strain, active compounds read high
Summary of the method: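 Readout is yeast growth inhibition, normalised to vehicle-treated controls, in the mec2-1 strain exposed to compound.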

[3] = NCI Yeast Anticancer Drug Screen. Data for the sgs1 mgt1 strain (AID 161);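 also: 0% = growth of cultures given vehicle only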; details: S. cerevisiae sgs1 mgt1 strain, active compounds read high
Summary of the method: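 Yeast cells carrying a defined DNA-repair defect were exposed to test compounds. Growth inhibition was measured relative to vehicle-treated controls.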

[4] = NCI Yeast Anticancer Drug Screen. Data for the cln2 rad14 strain (AID 165);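 also: 0% = growth equal to vehicle treated cultures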; details: S. cerevisiae cln2 rad14 strain, active compounds read high
Summary of the method: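 Relative to vehicle controls, growth inhibition of compound-treated cln2 rad14 yeast was recorded.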

[5] = NCI Yeast Anticancer Drug Screen. Data for the bub3 strain (AID 167); details: S. cerevisiae bub3 mutant strain, active compounds read high
Summary of the method: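 Compounds were applied to a genetically altered yeast strain carrying a cell-cycle control defect. Growth inhibition was scored against vehicle-treated controls.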

[6] = NCI Yeast Anticancer Drug Screen. Data for the mlh1 rad18 strain (AID 175); details: S. cerevisiae mlh1 rad18 strain growth inhibition, active compounds read high
Summary of the method: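 Test agents were incubated with a yeast strain of defined genotype (DNA damage repair defect). Inhibition of growth was derived by comparison with vehicle-exposed cultures.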

[7] = at 5.0 µM (retest, dose inferred, filed as 0.5)
[8] = at 50.0 µM (retest, dose inferred, filed as 5.0)

Row | Structure (SMILES) | growth inhibition [1, 7] | growth inhibition [1, 8] | growth inhibition ([1]; at 50.0 µM) | growth inhibition [2, 7] | growth inhibition [2, 8] | growth inhibition ([2]; at 50.0 µM) | growth inhibition [3, 7] | growth inhibition [3, 8] | growth inhibition ([3]; at 50.0 µM) | growth inhibition [4, 7] | growth inhibition [4, 8] | growth inhibition ([4]; at 50.0 µM) | growth inhibition [5, 7] | growth inhibition [5, 8] | growth inhibition ([5]; at 50.0 µM) | growth inhibition [6, 7] | growth inhibition [6, 8] | growth inhibition ([6]; at 50.0 µM)
1 | CC(C)(C)OC(=O)NCCNC(=O)CN(CC(=O)O)C1CCCCC1N(CC(=O)O)CC(=O)O (stereo not given) | -16% | 59% | 50.4% | -7% | 52% | 62.3% | 1% | 46% | 61.6% | -21% | 46% | 15.9% | 0% | 75% (active) | 66.2% | -10% | 66% | 74.5% (active)
2 | Oc1ccccc1C(Sc1nc2ccccc2s1)Sc1nc2ccccc2s1 | 4% | 97% (active) | 97.3% (active) | 16% | 97% (active) | 95.8% (active) | 19% | 97% (active) | 97.2% (active) | -1% | 93% (active) | 72% (active) | -3% | 97% (active) | 91% (active) | 3% | 98% (active) | 90% (active)
3 | O=C1C=C(c2ccccc2)O/C1=C\C(=O)c1ccc(Cl)cc1 | 48% | 48% | 89.3% (active) | 43% | 43% | 90.9% (active) | 54% | 54% | 86.4% (active) | 14% | 14% | 87.5% (active) | 22% | 22% | 88% (active) | 44% | 44% | 84.5% (active)
4 | CSC1NNC2(C(=O)N1)c1ccccc1-c1ccccc12 (stereo not given) | -2% | 96% (active) | 87.3% (active) | -15% | 98% (active) | 87.9% (active) | 2% | 96% (active) | 90.7% (active) | 9% | 96% (active) | 88.5% (active) | 13% | 97% (active) | 91.7% (active) | -1% | 96% (active) | 88.8% (active)
5 | c1cc[c]([Sn]([CH]2c3ccccc3-c3ccccc32)([CH]2c3ccccc3-c3ccccc32)[CH]2c3ccccc3-c3ccccc32)cc1 | 4% | 0% | 95.2% (active) | 5% | 2% | 98% (active) | -1% | -4% | 95.5% (active) | 3% | 6% | 95% (active) | 2% | -3% | 97.3% (active) | 4% | 11% | 96.3% (active)
6 | Cn1c2nc(-[n+]3ccc4ccccc4c3)nc-2c([O-])n(C)c1=O | 34% | 95% (active) | -9.45% | 12% | 96% (active) | 3.55% | 15% | 96% (active) | -13.1% | 3% | 84% (active) | 49% | 8% | 97% (active) | 0.2% | 12% | 98% (active) | -3.35%
7 | N#CC(C#N)=C1C(Br)=CCc2ccccc21 | 100% (active) | 99% (active) | 99.2% (active) | 100% (active) | 100% (active) | 99.3% (active) | 100% (active) | 99% (active) | 99.2% (active) | 100% (active) | 99% (active) | 97.5% (active) | 100% (active) | 99% (active) | 99.2% (active) | 100% (active) | 99% (active) | 99.2% (active)
8 | N=C(N)c1cccc(-c2ccc(-c3ccccc3)o2)c1 | -3% | 62% | 92.2% (active) | 4% | 72% (active) | 89.8% (active) | 0% | 94% (active) | 57.2% | 2% | 67% | 93.8% (active) | 3% | 71% (active) | 79% (active) | -11% | 85% (active) | 97% (active)
9 | O=C(NC(=O)C(F)(F)F)Nc1ccc(Cl)cc1 | 1% | 0% | -35.8% | -2% | -8% | -1.15% | 1% | 1% | 9.75% | 4% | 0% | 57.1% | -1% | -2% | 18.9% | -1% | -1% | 0.8%
10 | COC1/C=C\OC2(C)Oc3c(C)c(O)c4c(c3C2=O)C2=NC(C)(C)N(c3ccccc3)C2=C(NC(=O)/C(C)=C\C=C\C(C)C(O)C(C)C(O)C(C)C(OC(C)=O)C1C)C4=O (stereo not given) | -2% | 78% (active) | 24.9% | -2% | 95% (active) | 53.5% | -2% | 85% (active) | 72.8% (active) | 2% | 91% (active) | 39.9% | -7% | 69% | 27.9% | -2% | 86% (active) | 51.9%
